Reference: PubChem BioAssay AID1159580 (chemical genetic matrix, 2015)
The campaign covered roughly 5,500 compounds. About 2,000 (36%) were called active. Inconclusive results (about 18%) are left out. Rule as the data show it: active = normalized growth mostly below about 0.91 (no sharp cut-off); inconclusive = no clear call, values can overlap the other calls; inactive = mostly above about 0.92. The list shows a part of the results.

Assay: chemical genetic growth profiling, strain panel (AID 1159580);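 also: tested at 20 µM; growth read once vehicle control cultures reached saturation at 30 °C; 1 = growth at the plate median or of vehicle wells; lower values mean less growth of the strain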
Conditions: growth OD
[1] = S. cerevisiae deletion strains, locus YAL013W, strain DEP1, stronger effect = lower value
[2] = S. cerevisiae deletion strains, locus YBR229C, strain ROT2, stronger effect = lower value
[3] = S. cerevisiae deletion strains, locus YDL101C, strain DUN1, stronger effect = lower value
[4] = S. cerevisiae deletion strains, locus YDR150W, strain NUM1, stronger effect = lower value
[5] = S. cerevisiae deletion strains, locus YEL061C, strain CIN8, stronger effect = lower value
[6] = S. cerevisiae deletion strains, locus YGR078C, strain PAC10, stronger effect = lower value
[7] = S. cerevisiae deletion strains, locus YHR030C, strain SLT2, stronger effect = lower value
[8] = S. cerevisiae deletion strains, locus YHR087W, strain rtc3, stronger effect = lower value
[9] = S. cerevisiae deletion strains, locus YJL187C, strain SWE1, stronger effect = lower value
[10] = S. cerevisiae deletion strains, locus YJR043C, strain POL32, stronger effect = lower value
[11] = S. cerevisiae deletion strains, locus YJR075W, strain HOC1, stronger effect = lower value
[12] = S. cerevisiae deletion strains, locus YLR039C, strain RIC1, stronger effect = lower value
[13] = S. cerevisiae deletion strains, locus YLR058C, strain SHM2 (second series), stronger effect = lower value
[14] = S. cerevisiae deletion strains, locus YLR085C, strain ARP6, stronger effect = lower value
[15] = S. cerevisiae deletion strains, locus YLR262C, strain YPT6, stronger effect = lower value
[16] = S. cerevisiae deletion strains, locus YML094W, strain GIM5, stronger effect = lower value
[17] = S. cerevisiae deletion strains, locus YMR219W, strain ESC1, stronger effect = lower value
[18] = S. cerevisiae deletion strains, locus YMR263W, strain SAP30, stronger effect = lower value
[19] = S. cerevisiae deletion strains, locus YNL153C, strain GIM3, stronger effect = lower value
[20] = S. cerevisiae deletion strains, locus YNL298W, strain CLA4 (second series), stronger effect = lower value
[21] = S. cerevisiae deletion strains, locus YNL322C, strain KRE1, stronger effect = lower value
[22] = S. cerevisiae deletion strains, locus YNR030W, strain Alg12, stronger effect = lower value
[23] = S. cerevisiae deletion strains, locus YPL055C, strain LGE1, stronger effect = lower value
[24] = S. cerevisiae deletion strains, locus YPL241C, strain CIN2, stronger effect = lower value
[25] = S. cerevisiae deletion strains, locus YPR135W, strain CTF4, stronger effect = lower value
[26] = S. cerevisiae strains, strain wild type, stronger effect = lower value

Measured: normalized growth

NC(N)=NC(N)=Nc1cc(C(F)(F)F)cc(C(F)(F)F)c1
inactive: [1] 1 | [2] 0.999 | [3] 0.992 | [4] 0.998 | [5] 1.02 | [6] 0.995 | [7] 0.983 | [8] 0.99 | [9] 1 | [10] 1.01 | [11] 0.977 | S. cerevisiae deletion strains, locus YKL190W, strain CNB1, stronger effect = lower value 1.01 | [12] 1.01 | [13] 1.01 | [14] 1.03 | [15] 1.01 | [16] 0.956 | [17] 1 | [18] 1.01 | S. cerevisiae deletion strains, locus YMR307W, strain GAS1, stronger effect = lower value 0.963 | [19] 0.993 | [20] 0.988 | [21] 0.987 | [22] 1.01 | [23] 0.999 | [24] 1.12 | [25] 1 | [26] 1.01

NC(=NS(=O)(=O)c1cc(C(F)(F)F)cc(C(F)(F)F)c1)c1cccs1
active: [11] 0.89 | [12] 0.561 | [15] 0.578
inactive: [1] 0.975 | [2] 0.977 | S. cerevisiae deletion strains, locus YCL061C, strain MRC1, stronger effect = lower value 0.996 | [3] 0.994 | S. cerevisiae deletion strains, locus YDL134C, strain PPH21, stronger effect = lower value 0.984 | [4] 0.969 | [5] 0.934 | [6] 0.963 | [7] 0.975 | [8] 1.01 | [9] 0.987 | [10] 0.957 | [13] 0.967 | [14] 0.928 | [16] 0.927 | [17] 0.982 | [18] 0.978 | S. cerevisiae deletion strains, locus YNL128W, strain TEP1, stronger effect = lower value 1 | [19] 0.991 | [20] 0.933 | [21] 0.977 | [22] 0.942 | S. cerevisiae deletion strains, locus YOL006C, strain TOP1, stronger effect = lower value 0.949 | [23] 0.9 | [24] 0.946 | [25] 0.877 | [26] 0.978
